Compound activity as filed in PubChem.
Myeloid diff MLP = induction of myeloid progenitor differentiation, primary screen, cell-based, flow cytometry, MLPCN library; ER-HoxA9 myeloid progenitors, lysozyme-GFP differentiation; calls only at 10 µM; hit rate 1% among 360,000; AID 624256, 2012;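 active = normalized GFP-positive differentiation at or above the plate's own cutoff, the solvent-only control mean plus 3 SD; inconclusive = no clear call, values can overlap the other calls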;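 also: cells exposed to compound for four days before flow analysis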
Rpn11 inh = Rpn11 (PSMD14) deubiquitinase inhibitors, primary screen, biochemical, fluorescence polarization, uHTS; hit rate 0.59% among 360,000; AID 588493, 2011; inhibition, % at 20 µM; human 26S proteasome, Ub4-pepOG fluorescence polarization; 20S core pre-blocked with epoxomicin;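 active = inhibition at 20 µM, scaled to each plate's controls, above about 33%, limit read from the data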
HNF4A DNA FP = change in binding of human HNF4A to DNA, primary screen, biochemical, fluorescence polarization, FITC-DNA | activity change, % at 10 µM | 1 h | hit rate 0.3% among 360,000; in the data active = activity change above about 30%, passing the limit was not always enough
Target sequence (P41235 whole entry, looked up): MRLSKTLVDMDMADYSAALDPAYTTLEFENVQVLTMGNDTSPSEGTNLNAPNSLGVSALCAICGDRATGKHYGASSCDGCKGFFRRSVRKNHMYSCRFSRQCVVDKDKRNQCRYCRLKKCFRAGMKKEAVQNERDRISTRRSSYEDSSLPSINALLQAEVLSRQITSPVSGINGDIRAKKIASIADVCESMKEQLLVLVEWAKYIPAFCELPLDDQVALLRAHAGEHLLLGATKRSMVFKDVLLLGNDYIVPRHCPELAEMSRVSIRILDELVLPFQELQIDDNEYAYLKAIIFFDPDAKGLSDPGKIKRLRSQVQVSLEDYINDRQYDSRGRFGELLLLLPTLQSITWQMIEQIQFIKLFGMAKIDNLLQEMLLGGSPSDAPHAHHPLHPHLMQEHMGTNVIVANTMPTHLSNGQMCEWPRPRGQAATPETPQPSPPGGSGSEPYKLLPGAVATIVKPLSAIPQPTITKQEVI
TPT1 inhibitor = Candida albicans TPT1 enzyme inhibitors, primary screen, biochemical, fluorescence polarization; tRNA 2'-phosphotransferase TPT1 (Candida albicans SC5314); recombinant caTPT1, FP RNA substrate dephosphorylation; inhibition, % at 5 µM; hit rate 0.81% among 300,000; AID 1962, 2009;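 active = inhibition above the mean of all tested compounds plus 3 SD, set per screening campaign, cut at about 24% in these data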
Myeloid diff = inducers of myeloid progenitor differentiation, confirmation, cell-based, GFP/Mac1 flow cytometry, cherry pick 01. hit rate 2% among 2,300. calls only. shares compounds with Myeloid diff MLP. ER-HoxA9 myeloid progenitors, GFP/Mac1 double-positive flow;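 active = share of green or green-and-red cells above 9 and 9% in run 1 or 4 and 3% in run 2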
GFP autofluor = counter-screen for myeloid differentiation promoters: compound fluorescence; fluorescence response, % (no concentration beside the values); AID 651707; ER-HoxA9 myeloid progenitors, no estrogen, GFP autofluorescence flow cytometry; vehicle wells 0%, positive control 100%; hit rate 7.4% among 2,300; shares compounds with Myeloid diff MLP;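 active = over 5% cells positive for green fluorescent reporter, or over 2% positive for both it and APC stain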
Numbers stand for hits; i = inactive; ? = inconclusive; nt = no result given; + = active, no number. Sampled rows, rich in hits. Any-hit rate of the full collection: about 2.1%.

SMILES | Myeloid diff MLP | Rpn11 inh | HNF4A DNA FP | TPT1 inhibitor | Myeloid diff | GFP autofluor
CCOc1cccc(=O)c2c(C)oc(C)c12 | i | i | i | i | i | i
Cc1cc(N2CCN(C(c3ccccc3)c3ccccc3)CC2)n2ncnc2n1 | i | i | i | i | nt | nt
CC1C(=O)CC(c2ccccc2)NC1c1ccccc1 (stereo not given) | i | i | i | i | nt | nt
CN(CCc1ccccc1)C(C(=O)Nc1ccc2c(c1)OCCO2)C1CC1 (stereo not given) | i | i | i | nt | nt | nt
COc1ccc(OCC(=O)Nc2ccc(S(=O)(=O)Nc3cc(C)nc(C)n3)cc2)cc1 | i | i | i | i | nt | nt
Cc1ccc2c(N)c(C(=O)N(c3ccccc3)c3ccccc3)sc2n1 | i | i | i | i | nt | nt
COc1ccc(-c2nnc(NC(=O)c3ccc(S(=O)(=O)N4COCC4(C)C)cc3)o2)cc1 | i | i | i | i | i | 5.3
CN=C(NC)SC1CC(=O)N(c2ccccc2)C1=O (stereo not given) | i | i | i | i | i | i
O=C(NN=C1CCCCCC1)c1cc(-c2ccccc2)nc2ccccc12 | i | i | i | i | nt | nt
O=C(NC1CC1)c1cccc(NC(=O)c2cnn(-c3ccccc3)n2)c1 | + | i | i | nt | i | i
COc1ccccc1-c1cc(NC(C)=O)c2ncc(-c3ccc(S(C)(=O)=O)cc3)n2c1 | i | i | i | nt | nt | nt
N=C1S/C(=C\c2cn[nH]c2-c2ccc(F)cc2)C(=O)N1c1ccccc1F | i | i | i | i | nt | nt
Cc1ccc(S(=O)(=O)N2CCN(Cc3ccccn3)CC2)cc1 | i | i | i | i | nt | nt
Cc1ccc(S(=O)(=O)N2CCCCC2)cc1NC(=O)c1cncc(Br)c1 | i | i | i | nt | nt | nt
CCCOc1ccc([C@@H]2C3CN(C(=O)OCC)CC=C3C(C#N)=C(N)C2(C#N)C#N)cc1OC (stereo not given in full) | + | i | i | i | i | i
CCCCCN(C(=O)CCC(=O)OCC(=O)c1cccc(OC)c1)c1c(N)n(CCCC)c(=O)[nH]c1=O | i | i | i | i | nt | nt
O=C(c1cccs1)N1CCN(Cc2cn[nH]c2-c2ccc(F)cc2F)CC1 | ? | i | i | nt | nt | nt
CC1=NN(c2ccccc2)C(=O)C1(C)C | i | i | i | i | nt | nt
Cc1cnc(NC(=O)Cc2ccccc2Cl)s1 | i | i | i | i | i | i
CCc1nnc(NS(=O)(=O)c2ccc(NC(=S)NC(=O)c3cccnc3)cc2)s1 | + | i | i | i | i | i
Cc1c(C(=O)NCc2ccc(C(F)(F)F)cc2)sc(=O)n1Cc1ccc(S(=O)(=O)N(C)C)cc1 | i | i | i | nt | nt | nt
CCOC(=O)N1CC=C2C(C#N)=C(N)C(C#N)(C#N)[C@H](c3cccs3)C2C1 (stereo not given in full) | i | i | i | i | nt | nt
CCS(=O)(=O)c1nc(S(=O)(=O)c2ccc(Cl)cc2)c(N2CCOCC2)s1 | i | i | i | i | i | i
COc1ccc2cc(CN(Cc3ccco3)Cc3nnnn3C3CCCCC3)c(=O)[nH]c2c1 | i | i | i | i | nt | nt
CCOc1ccc(N2C(=O)CC(NC3CCN(C(=O)c4ccc(F)cc4)CC3)C2=O)cc1 (stereo not given) | i | i | i | i | nt | nt
SMILES | Myeloid diff MLP | Rpn11 inh | HNF4A DNA FP | TPT1 inhibitor | Myeloid diff | GFP autofluor
Nc1ccc(SCC(=O)Nc2cccc([N+](=O)[O-])c2)cc1 | i | i | i | i | nt | nt
N#CC(C#N)=c1ccc2c(c1)N1C(c3ccccc3)=CC(c3ccccc3)C3CCCCC31N=2 (stereo not given) | + | i | i | i | i | i
COCCn1ccc2c(OCC(=O)Nc3cc(OC)ccc3OC)cccc2c1=O | + | i | i | i | i | i
Cc1ccc(N(C)S(=O)(=O)c2cccc(C(=O)Nc3ccc(N4CCOCC4)cc3)c2)cc1 | + | i | i | nt | i | i
C=CCc1cccc(C=Nc2cc(Br)ccc2O)c1O | + | i | i | i | i | i
COc1ccc2ccccc2c1/C=N/NC(=S)NCCN1CCOCC1 | i | i | i | i | nt | nt
COc1ccc2nc3ccccc3nc2c1NC(=O)c1ccc(Br)cc1 | + | i | i | i | i | 5.4
Cc1ccc(Nc2nnc(SCC(=O)NC3CCS(=O)(=O)C3)s2)c(C)c1 (stereo not given) | i | i | i | i | i | 5.9
COc1ccc2[nH]c3c(c2c1)CCNC3C1CC=C(C)CC1 (stereo not given) | i | i | i | i | nt | nt
COc1ccccc1C(=O)O[C@H]1[C@H](Cc2ccccc2)NS(=O)(=O)[C@H]2C[C@@H]3C=C[C@]12O3 | i | i | i | nt | nt | nt
Cc1ccc(/C=C2\SC(=S)N(CCCC(=O)Nc3cc(C)on3)C2=O)cc1 | i | i | i | i | nt | nt
CN(C(=O)NC1CCCCC1)[C@H]1C[C@H]2c3[nH]c4ccccc4c3CCN2C(=O)[C@H]1CO | i | i | i | nt | nt | nt
CCOC(=O)N1CCN(C(=O)C2CCN(S(=O)(=O)N3CCC4(CC3)OCCO4)CC2)CC1 | i | i | i | i | nt | nt
Cc1ccc(S(=O)(=O)N2CC(CO)=CCC2c2ccccc2)cc1 (stereo not given) | i | nt | i | nt | nt | nt
COc1ccccc1NS(=O)(=O)c1cc(NC(=O)Cc2n[nH]c(=O)c3ccccc23)ccc1Cl | i | i | i | nt | i | i
CCOC(=O)c1c(NC(=O)CC2Sc3ccc(C(F)(F)F)cc3NC2=O)sc(C)c1C (stereo not given) | i | i | i | i | nt | nt
CCCCn1c(N)c(N(CC(C)C)C(=O)c2cc(-c3ccncc3)nc3ccccc23)c(=O)[nH]c1=O | + | i | i | i | i | i
O=[N+]([O-])c1cccc(CSC2=NCCN2S(=O)(=O)c2ccccc2)c1 | i | i | i | i | nt | nt
O=C(N/N=C/CCc1ccccc1)c1ccc(CN2c3cccc4cccc(c34)S2(=O)=O)cc1 | i | i | i | i | i | i
Cc1cc(/C=C(\C#N)C(=O)O)c(C)n1CC(C)C | + | i | i | i | i | i
CCOCCn1ccc2c(OCC(=O)Nc3cc(OC)ccc3OC)cccc2c1=O | ? | i | i | i | nt | nt
Cc1c(C(=O)N2CCN(c3ccccc3)CC2)sc2ncnc(N3CCN(c4ccccn4)CC3)c12 | + | i | i | i | i | i
CN(C)c1cccc(Nc2ccc(-c3ccc(OC(F)(F)F)cc3)cn2)c1 | + | i | i | nt | i | i
N#C/C(=C/Nc1ccccc1F)S(=O)(=O)c1ccc(Cl)cc1 | i | i | i | i | nt | nt
